Laboratory results from PubChem BioAssay AID624169 (The Scripps Research Institute Molecular Screening Center, 2012).
Where “and” joins values, the source holds several entries; their conditions need not be identical. Identical values can stand only once. Among all 360,000 compounds or so, about 2,400 (0.67%) were called active. Shown is part of a subset that was picked to be rich in actives. A number with no mark means an inactive call.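 How the source made its calls: active means activation above a run cutoff, the mean activation of all tested compounds plus 3 SD (cut at about 14% in these data); inactive means the rest.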

The compounds below were run against 5-hydroxytryptamine receptor 2A (Mus musculus) (UniProt P35363) (assay: mouse Htr2a agonists via beta-arrestin recruitment, primary screen, cell-based, luminescence (AID 624169;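 further: 0% = plate median of compound wells and 100% = 30 µM serotonin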)). Conditions: CHO-K1 mHTR2A beta-arrestin complementation, at 7.6 µM, active compounds read high, percent of 30 µM serotonin response.
Sequence of 5-hydroxytryptamine receptor 2A (Mus musculus) (P35363 whole entry, looked up): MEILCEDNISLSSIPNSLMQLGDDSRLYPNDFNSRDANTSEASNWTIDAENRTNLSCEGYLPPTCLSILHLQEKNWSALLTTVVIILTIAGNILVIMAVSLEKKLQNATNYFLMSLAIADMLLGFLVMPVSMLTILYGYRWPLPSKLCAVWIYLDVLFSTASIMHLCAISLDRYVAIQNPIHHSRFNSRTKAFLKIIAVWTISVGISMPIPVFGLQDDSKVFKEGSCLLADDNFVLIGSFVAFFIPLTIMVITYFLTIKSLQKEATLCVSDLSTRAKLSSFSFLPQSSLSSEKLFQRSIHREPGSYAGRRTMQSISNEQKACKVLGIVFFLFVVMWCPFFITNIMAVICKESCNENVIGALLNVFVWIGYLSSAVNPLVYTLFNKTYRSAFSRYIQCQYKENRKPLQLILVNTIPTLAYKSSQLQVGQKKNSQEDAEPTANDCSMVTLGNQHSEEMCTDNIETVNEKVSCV
With `O=C(c1ccco1)N1CCN(C(=O)c2ccc(COc3ccc(F)cc3)o2)CC1` the activation was 2.33%.
In the case of `COC(=O)c1ccc(S(=O)(=O)N2CCC(c3nc4ccccc4o3)CC2)cc1`, the activation is reported as 2.01%.
With `Cc1ccc(S(=O)(=O)N2CCN(c3ncnc4ccccc34)CC2)cc1` the activation was 16.6% (active).
`CCC/C=C(\CCC)C(NC(=O)Cc1ccccc1)c1ccc(C(=O)OC)cc1` (stereo not given) was tested, and the activation was -7.9%.
In the case of `CCn1nnc(NC(=O)c2c(OC)cccc2OC)n1`, the activation is reported as -1.47%.
Work on `Cc1cccc(C)c1Cn1c(C)c(C(=O)NCc2cccc(Cl)c2)sc1=O` yielded an activation of 0.95%.
Compound `COc1cc2sc(C)nc2cc1C` has an activation of -1.33%.
`CC(=O)c1ccc(OCCCC(=O)Nc2ccc(C)c(S(=O)(=O)N3CCOCC3)c2)cc1` was tested, and the activation was 4.29%.
`COc1ccc(C(C)(C)C)cc1NC(=O)CCN1C(=O)C2CCCCC2C1=O` (stereo not given) showed an activation of -4.43%.
In the case of `CCc1nc2c(OCCc3cccc(OC)c3)cccn2c1N(C)C(=O)c1ccc(C)cc1`, the activation is reported as -1.71%.
For `CC(=O)c1ccc(OCC(=O)N(C)C2CCS(=O)(=O)C2)cc1` (stereo not given), the activation was 18.4% (active).
For `CCS(=O)(=O)Nc1ccc(C2=NN(S(=O)(=O)c3ccc(F)cc3)C(c3ccco3)C2)cc1` (stereo not given), the activation was -6.66%.
`O=C(O)Cc1csc(-c2cccc(Oc3ccccc3)c2)n1` was tested, and the activation was 5.47% and 2.04%.
For `O=C(Nc1ccc2c(c1)[C@@H]1C[C@@H](CC(=O)N3CCCCC3)O[C@@H](CO)[C@@H]1O2)NC1CCCCC1`, the activation was 15.4% (active).
`CCOC(=O)c1cc(-c2sc(NC(=O)c3ccccc3)nc2C)n(Cc2ccccc2)n1` gave an activation of -1.51%.
`CN1CCC(=O)N([C@H](CO)Cc2ccccc2)CC1` gave an activation of -5.13%.
In the case of `COc1ccc(NC(=O)CC2COc3ccccc3O2)c(OC)c1` (stereo not given), the activation is reported as 2.64%.
In the case of `CCOC(=O)[C@]12CCCC=C1N(CCC1=CCCCC1)C(=O)[C@H](CC(=O)NCCCCc1ccccc1)C2`, the activation is reported as 3.93%.
Work on `O=C(COC(=O)CNC(=O)C1CCCCC1)NCc1ccccc1` yielded an activation of 4.87%.
`CCOc1ccccc1NS(=O)(=O)c1cc2c3c(c1)C(C)C(=O)N3CCC2` (stereo not given) was tested, and the activation was 5.3%.
`COc1ccc(C(C)=O)cc1COC(=O)Cn1cnc2ccccc2c1=O` was tested, and the activation was 16.5% (active).
`Cc1oc2cc(Br)c(O)c(Br)c2c1C(=O)c1ccccc1` was tested, and the activation was 16% (active).
With `COc1cc(NC(=O)COC(=O)c2cc(S(=O)(=O)N3CCOCC3)ccc2F)cc(OC)c1` the activation was 2.06%.
For `CCCCCC(O)(CCN1CCCCC1)c1ccccc1` (stereo not given), the activation was -1.22%.
With `Cc1csc2ncc(C(=O)N(Cc3ccccc3)c3ccccn3)c(=O)n12` the activation was 0.53%.
